Assay outcomes deposited in PubChem by National Center for Advancing Translational Sciences (NCATS).
TGFb SMAD3 inh: qHTS for Inhibitors of TGF-b; Potency, µM (titrated, usually from 46.1 µM), for inactives: at the top dose activity, negative = inhibition, usual class: inhibitors; HepG2 CAGA-GFP TGF-b/SMAD3 reporter, GFP fluorescence, 18 h; TGF-beta stimulated, 500 pg/mL final; 410,000 tested, 1.2% active; AID 588855, 2011; further: potency means the concentration at half of the fitted maximal effect; on the % scale 0 is the no-effect control and ±100 the full control effect; nearly all actives have a fitted effect of over 65% in size
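First, reporter cells (HEPG2 CAGA-GFP) rested 2 h at 37 degrees C. Next, compounds were pinned in and TGF-beta added to 500 pg/mL final. After 18 h, GFP was imaged per cell and summed per well.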
mIDH1 inhibitor: qHTS for Inhibitors of mutant isocitrate dehydrogenase 1 (IDH1): qHTS; Isocitrate dehydrogenase [NADP] cytoplasmic (Homo sapiens), O75874; IDH1-R132H enzyme, NADPH consumption, diaphorase/resazurin fluorescence; Potency, µM (doses to about 76.6 µM), inactives show at the highest dose activity change, negative = inhibition, actives largely listed as inhibitors; 390,000 tested, 0.093% active; further: potency means the concentration at half of the fitted maximal effect; on the % scale 0 is the no-effect control and ±100 the full control effect; nearly all actives have a fitted effect of over 65% in size
Target sequence (O75874 whole entry R132H, stated change not applied): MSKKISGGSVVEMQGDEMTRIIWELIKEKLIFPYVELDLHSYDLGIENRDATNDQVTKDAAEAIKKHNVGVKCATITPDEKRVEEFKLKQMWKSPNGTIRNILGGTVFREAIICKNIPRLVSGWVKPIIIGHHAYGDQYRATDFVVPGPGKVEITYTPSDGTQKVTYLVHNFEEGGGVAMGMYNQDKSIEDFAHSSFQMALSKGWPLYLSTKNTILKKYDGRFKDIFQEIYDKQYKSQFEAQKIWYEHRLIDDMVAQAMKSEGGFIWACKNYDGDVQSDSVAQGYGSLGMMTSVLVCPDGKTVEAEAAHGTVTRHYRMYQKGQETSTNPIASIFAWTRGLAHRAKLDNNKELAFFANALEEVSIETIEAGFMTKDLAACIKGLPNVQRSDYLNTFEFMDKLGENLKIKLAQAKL
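IDH1-R132H (0.5 ug/mL dispensed) in pH 7.5 Tris buffer was preincubated 30 min with compound, then given a substrate mix of 0.016 mM NADPH and 2 mM alpha-KG for 80 min at room temperature; remaining NADPH was read by diaphorase/resazurin fluorescence.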
LDHA block: qHTS assay for inhibitors of human lactate dehydrogenase | AID 1347041, 2019 | L-lactate dehydrogenase A chain (Homo sapiens), P00338 | 480,000 tested, 0.15% active | activity change, % (values are at about 110 or 230 µM) | purified LDHA, NADH/diaphorase-resazurin fluorescence; active compounds read low; in the data active means activity change below about -30%; inconclusive means mostly about -25% to -30%;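 further: plate controls were DMSO wells for no effect and wells without enzyme for full effect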
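Human LDH5 at 2 nM final in Tris HCl pH 7.4 with 0.06 mM NADH and 0.2 mM pyruvate, reacted 5 minutes at room temperature. Remaining NADH coupled via diaphorase/resazurin; resorufin fluorescence read at 0 and 20 minutes, normalized to enzyme-free and DMSO wells.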
ATXN viability: Viability Counterscreen for Primary qHTS for Inhibitors of ATXN expression. 400,000 tested, 0.49% active. Potency, µM (top dose mostly 56.7 µM), actives largely listed as cytotoxic. S2 cells (HEK-293 line with an ATXN2-luciferase reporter) viability, CellTiter-Fluor protease fluorescence, 24 h; further: potency means the concentration at half of the fitted maximal effect; nearly all actives have a fitted effect of over 40% in size
HepG2 tox-1: qHTS for Inhibitors of TGF-b: Cytotox Counterscreen; HepG2 CAGA-GFP viability, ATP luminescence, 18 h; Potency, µM (series often up to 46.1 µM), inactives show at the highest dose activity change, negative = cytotoxicity, usual class: cytotoxic; 410,000 tested, 0.76% active; AID 588856, 2011; further: potency means the concentration at half of the fitted maximal effect
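CellTiter-Glo luminescence gave cytotoxicity after 18 hours at 37 degrees C. The cells were HepG2 CAGA-GFP in 1% FBS DMEM, stimulated with 500 pg/mL TGF-beta after compound addition. %Activity was normalised to no-cell wells (complete cell-killing) and DMSO (no toxicity), and curves were fitted and classified.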
ATXN2 expr inh: Primary qHTS for Inhibitors of ATXN expression; 360,000 tested, 0.72% active; HEK-293 ATXN2-luciferase reporter, luminescence, 24 h; AID 1745845, 2022; Potency, µM (top dose mostly 57 µM), inactives show at the highest dose activity change, negative = inhibition, usual class: inhibitors; further: potency means the concentration at half of the fitted maximal effect; on the % scale 0 is the no-effect control and ±100 the full control effect; nearly all actives have a fitted effect of over 55% in size
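ATXN2-luciferase reporter cells (luciferase flanked by upstream and downstream ATXN2 gene portions) were treated 24 h at 37 °C with compounds at up to 57 uM. SteadyGlo luminescence gave expression; GF-AFC fluorescence gave viability.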
TGFb confirm: qHTS for Inhibitors of TGF-b: Confirmation of Cherry Picks; shares compounds with TGFb SMAD3 inh; Potency, µM (series often up to 46.1 µM), for the others: at the top dose activity, negative = inhibition, usual class: inhibitors; 1,600 tested, 63% active; AID 720534, 2013; HepG2 CAGA-GFP TGF-b reporter, GFP fluorescence, 18 h; cells stimulated with TGF-beta, 500 pg/mL; further: potency means the concentration at half of the fitted maximal effect; on the % scale 0 is the no-effect control and ±100 the full control effect; nearly all actives have a fitted effect of over 65% in size
HepG2 tox-2: qHTS for Inhibitors of TGF-b: Cytotox Counterscreen for Cherry Picks. shares compounds with TGFb SMAD3 inh. HepG2 CAGA-GFP viability, ATP luminescence, 18 h; cells stimulated with TGF-beta, 500 pg/mL. Potency, µM (titrated, usually from 46.1 µM), for the others: at the highest dose activity, negative = cytotoxicity, most hits filed as inhibitors. 1,600 tested, 27% active; further: potency means the concentration at half of the fitted maximal effect; on the % scale 0 is the no-effect control and ±100 the full control effect; nearly all actives have a fitted effect of over 70% in size
TGFb CCL64 inh: qHTS for Inhibitors of TGF-b: CCL64 Cells Orthogonal Assay for Cherry Picks. Potency, µM (series often up to 46.1 µM), for inactives: at the highest dose activity, negative = inhibition, most hits filed as inhibitors. AID 720536, 2013. shares compounds with TGFb SMAD3 inh. 1,600 tested, 41% active. CCL64 CAGA-GFP reporter, TGF-b stimulated, GFP fluorescence, 18 h; further: potency means the concentration at half of the fitted maximal effect; nearly all actives have a fitted effect of over 65% in size
TGFb COP inh: qHTS for Inhibitors of TGF-b: Hit Validation in HepG2 Cells using COP promoter; shares compounds with TGFb SMAD3 inh; HepG2 COP-GFP TGF-b reporter, GFP fluorescence, 18 h; cells stimulated by added recombinant TGF-beta; Potency, µM (highest dose often 46.1 µM), for the others: at the top dose activity, negative = inhibition, usual class: inhibitors; 1,600 tested, 3% active; further: potency means the concentration at half of the fitted maximal effect; nearly all actives have a fitted effect of over 70% in size
Numbers without * were called inactive; [ ] = another dose, or the depositor's remark. A selection: hits, their analogues and other compounds. The true share with any hit is near 2.2%. Unless noted, the call rests on the fitted dose curve; in most records, active means well fitted curve in the direction sought with a large enough effect; inconclusive means small, poorly fitted or top-dose-only effect, or another doubt; inactive means no such curve, though single readings can be large; an effect the other way counts as inactive or inconclusive.

Results for CC(=O)Nc1ccc(NC(=O)CNC(=O)c2sc3ccccc3c2Cl)cc1 ?
TGFb SMAD3 inh: 13%; mIDH1 inhibitor: 4%; LDHA block: -13; ATXN viability: inactive; HepG2 tox-1: 6%; ATXN2 expr inh: 10%

What do the screens show for `COc1ccc2[nH]c3c(N4CCc5ccccc5C4)ncnc3c2c1`?
TGFb SMAD3 inh: 7.1µM*; mIDH1 inhibitor: 2%; LDHA block: 4; ATXN viability: inconclusive; HepG2 tox-1: -52%; ATXN2 expr inh: inconclusive; TGFb confirm: inconclusive; HepG2 tox-2: 23µM*; TGFb CCL64 inh: 18µM*; TGFb COP inh: inconclusive

Results for NC(=O)c1oc2ccccc2c1NC(=O)c1ccc([N+](=O)[O-])o1 ?
TGFb SMAD3 inh: 7.1µM*; mIDH1 inhibitor: 0%; LDHA block: -1; ATXN viability: inconclusive; HepG2 tox-1: -31%; ATXN2 expr inh: inconclusive; TGFb confirm: 4.6µM*; HepG2 tox-2: 23µM*; TGFb CCL64 inh: inconclusive; TGFb COP inh: 51%

Results for COc1ccc(N(C(=O)c2ccco2)C(C(=O)NC2CCCC2)c2cccs2)cc1OC (configuration not stated) ?
TGFb SMAD3 inh: -9%; mIDH1 inhibitor: 0%; LDHA block: 15; ATXN viability: inactive; HepG2 tox-1: -6%; ATXN2 expr inh: 10%

How did COC(=O)C[C@@H]1C[C@H]2c3cc(NC(=O)C4CCC4)ccc3O[C@H]2[C@@H](CO)O1 do in these assays?
TGFb SMAD3 inh: -2%; mIDH1 inhibitor: -10%; LDHA block: 0; ATXN viability: inactive; HepG2 tox-1: -12%; ATXN2 expr inh: 5%

How did COC(=O)c1sccc1NC(=O)CN1CCN(c2ccc(F)cc2)CC1 do in these assays?
TGFb SMAD3 inh: 11µM*; mIDH1 inhibitor: 5%; LDHA block: -2; ATXN viability: inactive; HepG2 tox-1: -17%; ATXN2 expr inh: -26%; TGFb confirm: inconclusive; HepG2 tox-2: inconclusive; TGFb CCL64 inh: -3%; TGFb COP inh: 10%

How did O=C1N[C@@H](Cc2ccccc2)COC(=O)[C@@H](Cc2ccc(F)cc2)CC/C=C/C[C@@H]1CC(=O)N(CCO)Cc1ccccc1 do in these assays?
TGFb SMAD3 inh: 22µM*; mIDH1 inhibitor: 6%; LDHA block: -3; ATXN viability: inconclusive; HepG2 tox-1: 5%; ATXN2 expr inh: inconclusive; TGFb confirm: 16µM*; HepG2 tox-2: -27%; TGFb CCL64 inh: 23µM*; TGFb COP inh: 28%

What do the screens show for `COc1ccc(-c2ocnc2C(=O)Nc2ccccc2N2CCCCC2)cc1`?
TGFb SMAD3 inh: 1%; mIDH1 inhibitor: 2%; LDHA block: -1; ATXN viability: inactive; HepG2 tox-1: -3%; ATXN2 expr inh: -7%

How did O=C(NCc1ccccn1)Nc1cccc(Cl)c1Cl do in these assays?
TGFb SMAD3 inh: 5%; mIDH1 inhibitor: 19%; LDHA block: -7; ATXN viability: inactive; HepG2 tox-1: 16%; ATXN2 expr inh: 34%

What do the screens show for `COc1ccc2nc(Nc3nc(CSc4nc5ccccc5[nH]4)cc(=O)[nH]3)nc(C)c2c1`?
TGFb SMAD3 inh: 2.8µM*; mIDH1 inhibitor: 6%; LDHA block: 1; ATXN viability: inactive; HepG2 tox-1: 4%; ATXN2 expr inh: 0%; TGFb confirm: 8.2µM*; HepG2 tox-2: inconclusive; TGFb CCL64 inh: 18µM*; TGFb COP inh: 26%

How did CCCCCCN1C[C@H](n2cc(COC(=O)c3ccccc3)nn2)[C@@H](O)C[C@@H]1c1ccccc1 do in these assays?
TGFb SMAD3 inh: inconclusive; mIDH1 inhibitor: 0%; LDHA block: 1; ATXN viability: inconclusive; HepG2 tox-1: -93%; ATXN2 expr inh: 0%

How did COc1ccc(C(=O)C[n+]2cc(Br)cc3ccccc32)cc1 do in these assays?
TGFb SMAD3 inh: inconclusive; LDHA block: 1; HepG2 tox-1: -14%

How did NC(=O)C1CCN(C(=O)COc2ccc(Nc3ccccc3)cc2)CC1 do in these assays?
TGFb SMAD3 inh: -11%; mIDH1 inhibitor: 8%; LDHA block: 5; ATXN viability: inactive; HepG2 tox-1: 3%

How did O=C(NCCN1CCOCC1)c1ccc(Cl)c(S(=O)(=O)N2CCCCCC2)c1 do in these assays?
TGFb SMAD3 inh: 2.5µM*; mIDH1 inhibitor: 3%; LDHA block: -5; ATXN viability: inactive; HepG2 tox-1: -35%; ATXN2 expr inh: -10%; TGFb confirm: inconclusive; HepG2 tox-2: -9%; TGFb CCL64 inh: -3%; TGFb COP inh: 1%

Results for Cc1cc(C)c2c(N)c3ccccc3nc2n1 ?
TGFb SMAD3 inh: 11µM*; mIDH1 inhibitor: 9%; LDHA block: 10; HepG2 tox-1: 10%; ATXN2 expr inh: inconclusive; TGFb confirm: 21µM*; HepG2 tox-2: 18µM*; TGFb CCL64 inh: 13µM*; TGFb COP inh: 5%
